This is an account of results in PubChem BioAssay AID492998 (Southern Research Specialized Biocontainment Screening …, 2010).

Hit rate of the full screen: of about 2,300 compounds, about 550 (24%) were called active. No rule for the calls is given here. The list is a sample of the results. Where a call stands in place of a potency, no number is given. Potency and affinity values are given separately.

This test in a line: Vero E6 cell cytotoxicity, dose response, cytotoxicity control for non-replicating M. tuberculosis project, secondary assay (AID 492998). Conditions: series mostly up to 20 µM.
In the case of `CC(C(=O)OCC(=O)c1ccccc1)N1C(=O)C2C3CCC(C3)C2C1=O` (stereo not given), the molecule was called inactive.

With `COc1cccc(C(=O)OCC(=O)c2ccc(Br)s2)c1OC`, the outcome was inactive.

Consider `COc1ccccc1C1=Nn2c(nnc2C2CCCCC2)SC1`, for which the call was inactive.

Consider `c1nc2n(n1)C1=C(CCCC1)C1(CCCCC1)N2`, for which the result was inactive.

On to `O=C(Nc1ccc(Cl)cc1Cl)c1cccc(N2C(=O)C=CC2=O)c1`, for which the call was inactive.

Take `O=c1c2cc(Cl)ccc2oc2nc3n(c(=O)c12)CCCS3`: the molecule was classed as inactive.

As to `CCCc1nnc(NC(=O)c2cc3ccccc3oc2=O)s1`, the call was inactive.

`COCc1[nH]nc2c1C(c1sccc1C)C(C#N)=C(N)O2` (stereo not given): the result was inactive.

As for `CCc1ccc(OCC(=O)c2c(O)c3ccccc3oc2=O)cc1`, the result was inactive.

For `O=C(CCC1CCCCC1)NCc1cccs1`, the call was inactive.

For the molecule `COc1cc(/C=N/Nc2cccc3cccnc23)cc(OC)c1O`, the call was inactive.

With `C/C(O)=C\c1nc2ccccc2oc1=O`, the outcome was inactive.

On to `Oc1cc(NCc2cccnc2)ccc1-c1nc2ccccc2o1`, for which the molecule was classed as inactive.

For the molecule `COc1ccc(/C=C/c2nc3ccccc3c(=O)o2)cc1`, the outcome was inactive.

In the case of `CC(=O)c1ccc(-c2nnc(CCC(=O)N(C)Cc3cccc4cnccc34)o2)s1`, the outcome was inactive.

In the case of `c1coc(CNc2nc(N3CCCCC3)nc3ccccc23)c1`, the molecule was called inactive.

Regarding `O=[N+]([O-])c1ccc(CSc2nnc(-c3cccnc3)o2)cc1`, the call was inactive.

Regarding `CC1CCN(C(=O)COC(=O)CCc2c[nH]c3ccccc23)CC1`, the call was inactive.

`Cc1ccc(N=N/C(=C\O)C(=O)c2ccncc2)cc1`: the result was inactive.

Regarding `CCOC(=O)Nc1cccc(OCC(=O)Nc2ccc(OC)cc2OC)c1`, the outcome was inactive.

Regarding `O=C(Nc1ncc([N+](=O)[O-])s1)c1ccc2c(c1)OCO2`, the result was inactive.

With `Cc1ccc(NC(=O)COC(=O)C2=COCCO2)c([N+](=O)[O-])c1`, the result was inactive.

Turning to `O=C(Nc1nccs1)c1ccc2ccccc2c1`, the outcome was inactive.

`O=C(COC(=O)c1cc(Br)ccc1O)Nc1ccc2c(c1)OCO2`: the call was inactive.

As to `COc1ccc2nc(/N=C(\N)NC(=O)C(C)(C)C)nc(C)c2c1`, the molecule was classed as inactive.

For the molecule `COc1ccc(Nc2ccccc2N)cc1`, the molecule was called inactive.

`Cc1cccc(NC(=O)c2cc3ccccc3oc2=O)c1`: the molecule was classed as inactive.

Take `CCc1ccc(N2C(=O)NC(=O)/C(=C\C=C\c3ccco3)C2=O)cc1`: the call was inactive.

Take `O=C(COc1ccc2ccccc2c1)NNC(=O)c1cccs1`: the result was inactive.

As to `CCc1c(C)c2ccc(OCC(=O)OC)cc2oc1=O`, the molecule was called inactive.

On to `O=C(O/N=C/c1ccc2c(c1)OCO2)c1ccc([N+](=O)[O-])cc1`, for which the result was inactive.

As to `CCC(=O)Nc1ccc(C(=O)NNC(=O)c2cc([N+](=O)[O-])cc([N+](=O)[O-])c2)cc1`, the result was inactive.

`c1ccc(OCc2nnc3sc(-c4cccs4)nn23)cc1`: the molecule was classed as inactive.

As for `CCOC(=O)c1cc([N+](=O)[O-])c([N+](=O)[O-])cc1NC(C)=O`, the result was inactive.

On to `O=C(c1ccc([N+](=O)[O-])o1)N1CCN(c2nc3ccc(F)cc3s2)CC1`, for which the molecule was classed as inactive.

On to `COc1cc2c(cc1OC)CN(C(=O)c1ccc([N+](=O)[O-])o1)CC2`, for which the molecule was called inactive.

Turning to `CC1(CCc2ccc3c(c2)OCO3)NC(=O)c2ccccc2N1` (stereo not given), the molecule was called inactive.

Take `COc1ccccc1-c1cc(SC)c(C#N)c(=O)o1`: the result was inactive.

With `COc1ccccc1-c1nnc(-c2ccc(C)cc2)o1`, the call was inactive.

Consider `CCc1ccc(NC(=O)CCc2ccc(C)o2)cc1`, for which the outcome was inactive.

`O=S(=O)(NCc1cccnc1)c1ccc(Cl)c(Cl)c1Cl`: the call was inactive.

`Cc1ccccc1OCCNc1cc(N2CC(C)NC(C)C2)ccc1[N+](=O)[O-]` (stereo not given): the outcome was inactive.

Turning to `CC1CCCN(CCCOc2ccc([N+](=O)[O-])cc2)C1` (stereo not given), the molecule was classed as inactive.

With `S=c1[nH]c2ccccc2o1`, the outcome was inactive.

For the molecule `CCOc1ccc(OC(=O)c2ccc3c(=O)n4c(nc3c2)CCC4)cc1`, the result was inactive.

With `O=Cc1c(NCc2ccco2)nc2ccccn2c1=O`, the outcome was inactive.

Turning to `CC(C)Oc1ccc(CNC(=O)Oc2ccccc2)cc1`, the call was inactive.

In the case of `CCCOc1ccc(N2CC(C(=O)Nc3ccccc3F)CC2=O)cc1` (stereo not given), the outcome was inactive.

Turning to `CCOC(=O)Cn1c2ccc(F)cc2c2nc(C)sc21`, the outcome was inactive.

As to `Cc1cccc(NC(=O)c2cc3ccccc3o2)c1`, the result was inactive.

With `CC(C)(C)NC(=O)C(=O)NNC(=O)c1ccc(C(C)(C)C)cc1`, the call was inactive.

With `CCOC(=O)c1nc2sc3c(c2c(=O)[nH]1)CCC(C)C3` (stereo not given), the outcome was inactive.

As for `COc1ccc(OCC(=O)Nc2ccc(N3CCN(C(=O)c4ccco4)CC3)cc2)cc1`, the molecule was called inactive.

As to `O=C(CCN1C(=O)S/C(=C\c2ccc(F)cc2)C1=O)Nc1ccc(C(=O)O)c(O)c1`, the result was inactive.

On to `CC(=O)c1cccc(NC(=O)C2COc3ccccc3O2)c1` (stereo not given), for which the outcome was inactive.

With `Cc1ccc(CNCc2cc(Cl)ccc2O)cc1`, the result was inactive.

In the case of `O=C(CCCOc1ccccc1)OCn1nnc2ccccc2c1=O`, the result was inactive.

As for `O=C(NCc1ccccc1)c1cc2ccccc2oc1=O`, the result was inactive.

With `CCC/C(=N\NC(=O)c1ccco1)c1ccc(Cl)s1`, the molecule was classed as inactive.

Consider `C/C(=C\C(=O)c1ccc(Br)cc1)NNC(=O)c1ccccc1`, for which the outcome was inactive.

In the case of `O=C(Nc1nccs1)c1ccc(Br)cc1`, the call was inactive.

With `COc1cc(C=O)ccc1OCCCCOc1ccccc1[N+](=O)[O-]`, the call was inactive.

As for `CCOC(=O)c1cc(-c2c(Cl)cccc2Cl)no1`, the outcome was inactive.

`O=C(O)CCCCCN1C(=O)CSC1=S`: the molecule was called inactive.

Take `O=C(O)c1ccc(CN2C(=O)CSC2=S)cc1`: the result was inactive.

For `c1ccc(Cn2c(SCCN3CCOCC3)nnc2-c2cccnc2)cc1`, the molecule was called inactive.

As for `COc1ccc(CN=C2NN=C(c3ccc(Cl)cc3)CS2)cc1`, the molecule was called inactive.

As for `O=C1NC(Cc2c[nH]c3ccccc23)C(=O)N1CCOc1ccccc1` (stereo not given), the molecule was classed as inactive.

Turning to `CCOc1ccc(/C=N/OCC(=O)Nc2ccc3c(c2)OCO3)cc1`, the molecule was called inactive.

On to `COc1cccc(OCC(=O)NNC(=O)c2cccs2)c1`, for which the call was inactive.

For `CCC(=O)N/N=C/c1ccc(-c2ccc(Cl)cc2)o1`, the molecule was called inactive.

With `Cc1ccc(CO/N=C/c2c(O)cc(C)oc2=O)cc1`, the result was inactive.

In the case of `Cc1ccc(NC(=O)C2COc3ccccc3O2)nc1` (stereo not given), the call was inactive.

As to `O=C1NC(=S)S/C1=C\c1ccc(SCc2ccco2)o1`, the call was inactive.

`O=C(C/C=N\OCc1ccc([N+](=O)[O-])cc1)Nc1ccccc1`: the outcome was inactive.

As to `C/C(=N\Nc1nc2ccccc2[nH]1)c1ccc(N2CCOCC2)cc1`, the result was inactive.

As to `CCCc1cc(=O)n2[nH]c(C)c(-c3ccccc3)c2n1`, the result was inactive.

In the case of `CC(C)[C@H](NC(=O)c1ccc(Br)cc1)C(=O)NC1CCCCC1`, the outcome was inactive.

Regarding `O=C(c1cc([N+](=O)[O-])cc([N+](=O)[O-])c1)N(Cc1nnc(-c2ccccc2Cl)o1)C1CC1`, the molecule was classed as inactive.

Take `CC(=O)N1CCN(C(=O)CC2OC(=O)c3ccccc32)CC1` (stereo not given): the call was inactive.

Turning to `Cc1c(Cl)cccc1-c1ccc(CNCc2ccccn2)o1`, the molecule was classed as inactive.

As to `Cc1ccsc1C(=O)OCC(=O)NCCC1=CCCCC1`, the call was inactive.

As for `COCCn1c(C)cc(C(=O)COC(=O)c2ccc(Br)o2)c1C`, the call was inactive.

In the case of `COc1cc(/C=C2/C(=O)NN(c3cccc(F)c3)C2=O)ccc1OC(=O)c1ccco1`, the result was inactive.

For `CC(C)(C)OC(=O)N/N=C\c1ccc([N+](=O)[O-])s1`, the molecule was classed as inactive.

For `O=C(Nc1ccc(Cl)c(Cl)c1)O/N=C/c1ccncc1`, the result was inactive.

For `CCCCN(C/C=C/c1ccccc1OC)Cc1ccccc1`, the molecule was called inactive.

For the molecule `CCCOC(=O)c1ccc(NC(=O)c2ccc(Br)o2)cc1`, the molecule was called inactive.

Take `COc1ccc(-c2nc(C=O)cs2)cc1`: the molecule was classed as inactive.

Turning to `Cc1cccc(NC(=O)COc2ccc(Br)cc2)n1`, the molecule was called inactive.

Consider `COc1cccc(NC(=O)c2cc3ccccc3oc2=O)c1`, for which the call was inactive.

For `Cc1ccc(C(=O)c2cncc(Br)c2)cc1`, the call was inactive.

For the molecule `CC(=O)Oc1ccc(/C=C2\N=C(C3CCCCC3)OC2=O)cc1`, the molecule was classed as inactive.

Take `CCCCOc1ccc(-c2nnn(C(C)C(=O)OCC)n2)cc1` (stereo not given): the molecule was called inactive.

Turning to `Clc1ccc(N=c2ssnc2Cl)nc1`, the molecule was called inactive.

For the molecule `COc1ccccc1N1CCN(C(=O)c2ccc([N+](=O)[O-])s2)CC1`, the call was inactive.

For the molecule `O=C(c1ccc([N+](=O)[O-])s1)N1CCN(c2cccc(Cl)c2)CC1`, the molecule was classed as inactive.

Consider `Cc1ccccc1N1CCN(Cc2ccc([N+](=O)[O-])o2)CC1`, for which the result was inactive.

As to `O=[N+]([O-])c1ccc(CN2CCN(c3ccccc3Cl)CC2)o1`, the outcome was inactive.

`CCOC(=O)COc1ccc2c(=O)c(-c3ccccc3OC)coc2c1`: the molecule was classed as inactive.

Consider `COc1ccc(OCCOC(=O)CCS(=O)(=O)c2ccc(C)cc2)cc1`, for which the molecule was called inactive.

`C=CCN(CC=C)CC(=O)Nc1ccc(S(N)(=O)=O)cc1`: the call was inactive.

In the case of `O=C1N/C(=N\c2ccccn2)SC1Cc1ccc(Cl)cc1` (stereo not given), the result was inactive.

On to `COc1ccc(OCCSc2nnc(Cc3cccc4ccccc34)n2N)cc1`, for which the molecule was called inactive.

On to `CC1=CC2=NC(=O)/C(=C\c3ccc(OC(=O)c4ccco4)cc3)C(=N)N2O1`, for which the molecule was called inactive.

On to `Cn1[nH]c(-c2ccccc2)c(/C=N/O)c1=O`, for which the result was inactive.

On to `CS/C(Nc1cc(Cl)ccc1Cl)=C(/C#N)C(=O)c1ccco1`, for which the molecule was classed as inactive.

Regarding `COc1ccc(N2C(=O)C(F)(F)C2c2cccc(F)c2)cc1` (stereo not given), the outcome was inactive.

With `O=C(NN=C(Cc1ccccc1)Cc1ccccc1)c1ccncc1`, the outcome was inactive.

Regarding `O=C(N/N=C/C=C/c1ccccc1)c1ccncc1`, the molecule was classed as inactive.

Consider `O=C(CN1CCN(c2ccccc2)CC1)Nc1nnc(-c2ccccc2)s1`, for which the molecule was classed as inactive.

With `Cc1ccc(C(=O)COC(=O)c2cccs2)cc1`, the outcome was inactive.

Turning to `CCCCCn1nnc2c(=O)oc3ccccc3c21`, the result was inactive.

As to `CCOc1ccc(NCC(=O)c2ccc(C)cc2)cc1`, the result was inactive.

In the case of `CCc1ccc(C2=C/C(=C/c3cccnc3)C(=O)O2)cc1`, the molecule was classed as inactive.

As to `O=C(NN=C1C2CC3CC1CC(Cl)(C3)C2)c1cccs1`, the molecule was called inactive.

Turning to `CC(C)(C)c1ccc(NC(=O)COc2ccc(-n3ccnc3)cc2)cc1`, the molecule was called inactive.

As to `Cn1c(-c2cccc([N+](=O)[O-])c2)cnc1NCc1cccc(F)c1`, the molecule was classed as inactive.

Take `Cc1ccc(C)c(NC(=O)c2cc([N+](=O)[O-])cc([N+](=O)[O-])c2)c1`: the call was inactive.

`Cc1cc(Cl)ccc1OC(C)C(=O)Nc1ccc([N+](=O)[O-])cn1` (stereo not given): the molecule was called inactive.
